Laboratory results: PubChem BioAssay AID441 (NMMLSC, 2006)
Screen size: about 24,000 compounds; about 70 (0.3%) were called active. This excerpt belongs to a sample that is enriched for actives. Values without a mark were called inactive. No stated cut-off is given here; in the data, active means inhibition above about 30%; inconclusive means no clear call, values can overlap the other calls; inactive means below that.

These compounds were tested against N-formyl peptide receptor 2 (Homo sapiens) (UniProt P25090) (assay: small molecules displacing FPRL1 fluorescent ligand – cell-based, FPR counter-screen, flow cytometry, primary screen (AID 441;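 further: 0% = buffer alone and 100% = receptor blocker peptide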)). Conditions: FPRL1-expressing cells, fluorescent ligand binding inhibition, hits give high values, concentration not given here.
N-formyl peptide receptor 2 (Homo sapiens), sequence (P25090 whole entry, looked up): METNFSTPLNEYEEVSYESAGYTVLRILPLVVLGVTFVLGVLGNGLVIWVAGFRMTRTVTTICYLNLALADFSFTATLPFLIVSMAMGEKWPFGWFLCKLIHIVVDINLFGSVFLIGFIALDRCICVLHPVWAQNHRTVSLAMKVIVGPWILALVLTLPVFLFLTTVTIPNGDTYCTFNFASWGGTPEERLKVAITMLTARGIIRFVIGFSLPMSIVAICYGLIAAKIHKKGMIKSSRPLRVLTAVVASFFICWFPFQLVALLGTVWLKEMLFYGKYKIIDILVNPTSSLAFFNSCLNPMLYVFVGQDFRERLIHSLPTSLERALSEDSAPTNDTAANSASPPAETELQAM

Row | SMILES | inhibition
1 | COc1ccc(-c2nnc(SCC(=O)NC3CCCCC3)o2)cc1OC | 2.7%
2 | CCOC(=O)CNC(=O)CN1C(=O)CCSc2ccccc21 | -6.4%
3 | O=C(O)C1CCCCC1C(=O)Nc1ccc(Cl)cc1 (configuration not stated) | -0.4%
4 | O=C(CC1Oc2ccccc2NC1=O)NCCCN1CCN(Cc2ccccc2)CC1 (configuration not stated) | -1.8%
5 | COc1ccccc1N1CCN(c2nc3ccccc3n3nnnc23)CC1 | -3.6%
6 | COc1ccc(CCNC(=O)c2cc(-c3ccc4c(c3)OCO4)on2)cc1OC | -0.8%
7 | Cc1cc(C)cc(N(CC(=O)NCC2CCCO2)S(=O)(=O)c2c(C)noc2C)c1 (configuration not stated) | 3.6%
8 | CCCCOc1ccc(C(=O)NCc2ccco2)cc1 | -9.3%
9 | Cc1ccc(-n2nc3cc(Cl)c(NC(=O)c4ccco4)cc3n2)cc1 | -4.7%
10 | COc1ccc(NC(C)=O)cc1NC(=O)CN1CCN(c2ccccn2)CC1 | -0.9%
11 | CC1C=CCC2C(=O)N(c3cccc(C(=O)N4CCCCCC4)c3)C(=O)C12 (configuration not stated) | -6.5%
12 | CCOC(=O)c1ccc(-n2c(C)nc3c(cnn3-c3ccccc3C)c2=O)cc1 | -6%
13 | Cc1cc(NC(=O)c2cc(-c3cccs3)on2)nn1Cc1ccc(Cl)cc1 | 2%
14 | CCOC(=O)C1CCN(C(=O)C2CCN(S(=O)(=O)c3c(C)noc3C)CC2)CC1 | 10.6%
15 | Cc1noc(C)c1S(=O)(=O)NCCc1ccc(S(N)(=O)=O)cc1 | 3%
16 | COc1ccc(Cc2nnc(NC(=O)Cc3cccs3)s2)cc1 | -1.5%
17 | CC(=O)Nc1ccc(-c2cn3cccnc3n2)cc1 | 2.3%
18 | COc1cccc(C(CC(=O)NCCN2CCOCC2)NS(=O)(=O)c2ccc(C)cc2)c1OC (configuration not stated) | 0.8%
19 | C=CCNC(=O)CSc1nc2sc(C)c(C)c2c(=O)[nH]1 | -8.9%
20 | CCCS(=O)(=O)N1CCCC(C(=O)NCCN2CCCCC2C)C1 (configuration not stated) | 3.4%
21 | COc1ccc(-c2ccc(Nc3ccc(S(=O)(=O)N4CCCC4)cc3)nn2)cc1OC | 2.7%
22 | COc1cc2c(cc1OC)C(c1ccc(C)o1)CC(=O)N2 (configuration not stated) | -0.6%
23 | COCCCNC(=O)c1ccc2c(c1)ncn2-c1ccccc1OC | 0.4%

Row | SMILES | inhibition
24 | Clc1ccc(Cc2nn3c(-c4ccncc4)nnc3s2)cc1 | 54.5% (active)
25 | CCOC(=O)c1cn(CC(=O)Nc2ccc(C(C)C)cc2)nn1 | 1.8%
26 | Cc1cc(C)c2c(n1)nn1c(N3CCOCC3)cc(C)nc21 | -1.1%
27 | Brc1cnc(N2CCCC2)nc1N1CCCCC1 | 0.1%
28 | CCOC(=O)c1ccn(-c2nc(-c3ccco3)cc(C(F)(F)F)n2)n1 | 2.5%
29 | CCOc1ccccc1NC(=O)C1CCN(S(=O)(=O)c2c(C)nn(C)c2C)CC1 | -6.7%
30 | CCN(CC)CCNC(=O)C1c2ccccc2C(=O)N(C)C1c1cn(C)c2ccccc12 (configuration not stated) | 9.3%
31 | O=C(NCc1ccco1)C1CCCN(S(=O)(=O)c2cnc[nH]2)C1 (configuration not stated) | 0.2%
32 | COc1cc2ccccc2cc1C(=O)Nc1ccc(S(=O)(=O)Nc2cc(C)on2)cc1 | 1.4%
33 | COc1ccc(CC(NC(C)=O)C(=O)NC2CCN(C(=O)Nc3ccc(C#N)cc3)CC2)cc1OC (configuration not stated) | 17.9%
34 | CN(C)/C=C1\C=C(c2ccccc2)OC1=O | -0.8%
35 | Cc1c(C(=O)Nc2ccccc2Cl)oc2ccc(S(=O)(=O)N3CCC4(CC3)OCCO4)cc12 | -12.5%
36 | CCn1c(SCC(=O)Nc2ccccc2F)nc2c(c1=O)SC(C)C2 (configuration not stated) | 4.3%
37 | Cc1nnc(SCC(=O)N(C(C)C)C(C)C)nc1C | -5.7%
38 | CC1(C)CC(O)C(CCC(O)c2ccccc2)C(C)(C)N1 (configuration not stated) | 6.7%
39 | CCOC(=O)N1CCN(C(=O)c2ccc3nc4cc(Cl)ccc4c(=O)n3c2)CC1 | -10%
40 | Cn1c(=O)c2[nH]c(NCC3CCCO3)nc2n(-c2ccccc2)c1=O (configuration not stated) | -0.4%
41 | O=C(NCCCN1CCN(Cc2ccccc2)CC1)C1CCN(S(=O)(=O)N2CCCC2)CC1 | 2%
42 | CN(Cc1ccccc1)C(=O)CCNC(=O)Cn1cnc2ccccc2c1=O | -4.8%
43 | Cc1ccc(S(=O)(=O)n2nc(OC(=O)C(C)(C)C)cc2N)cc1 | -2.2%
44 | COc1ccc(NC(=O)CCNC(=O)Cn2ccc3ccccc3c2=O)c(OC)c1 | -0.5%
45 | COc1cccc(-c2nc3n(n2)C(c2ccccc2Cl)C(C(N)=O)=C(C)N3)c1 (configuration not stated) | -2.8%
46 | CCCSc1nc2c(c(=O)[nH]c(=O)n2C)n1CCc1ccccc1 | 0.6%

Row | SMILES | inhibition
47 | CC(C)COC(=O)C1C2C=CC3(CN(C(C)c4ccc(Br)cc4)C(=O)C13)O2 (configuration not stated) | 17.2%
48 | CCOc1ccc2c(=O)c(-c3ccc4c(c3)OCCCO4)c(C)oc2c1 | -9.1%
49 | CCOC(=O)N1CCC(NC(=O)Cn2cc3c(n2)CCCCC3)CC1 | 0.2%
50 | CC(=O)NC1CC2CCCC(C1)N2CC(=O)Nc1ccccc1 (configuration not stated) | 2.2%
51 | O=C(O)Cc1ccc(NC(=O)C2CCCCC2C(=O)O)cc1 (configuration not stated) | -3.1%
52 | CCCN(CCC)CCNC(=O)c1cc2c(C)nc3ccccc3c2o1 | 4.8%
53 | CC1=C(C(=O)Nc2ccccc2)C(c2cccs2)C(C#N)=C(SCC#N)N1 (configuration not stated) | -2.4%
54 | CCOC(=O)c1oc2ccccc2c1NC(=O)c1cccs1 | -9.1%
55 | CCOC(=O)C1CCCN(Cc2nc(N)nc(Nc3ccc(C)cc3)n2)C1 (configuration not stated) | -0.4%
56 | COc1ccc(N2C(=O)CCC(C(=O)N(C)C3CCCCC3)C2c2ccc(OC)c(OC)c2)cc1 (configuration not stated) | -4.6%
57 | COc1ccc(-c2noc(-c3cccc(OC)c3OC)n2)cc1OC | -2.6%
58 | CCOC(=O)c1nnn(-c2nonc2OC)c1-c1ccccc1 | 5.9%
59 | CCN(CC)C(=O)CCC(=O)Nc1ccc(C(=O)OC)cc1 | 4.2%
60 | O=C1CCc2cc(S(=O)(=O)N3CCC(C(=O)NCc4ccccc4Cl)CC3)ccc2N1 | -0.3%
61 | CCOC(=O)c1ccc2[nH]c(C)c(CN3CCN(C)CC3)c(=O)c2c1 | -3.9%
62 | O=C(Cn1cnc2c(nnn2Cc2ccc(F)cc2)c1=O)NCc1ccc2c(c1)OCO2 | -2.3%
63 | CCOc1ccc(C2C(C(=O)NC)=C(C)Nc3nc4ccccc4n32)cc1OC (configuration not stated) | -2.9%
64 | O=C(CCN1C(=O)c2ccncc2C1=O)Nc1ccc2c(c1)OCCO2 | 9.6%
65 | Cc1cccc(N2CCN(C(=O)c3cc4c(=O)[nH]c5ccccc5c4n3C)CC2)c1C | -5%
66 | Cc1ccc(Nc2cc(=O)n(C3CCCCC3)c(=O)[nH]2)cc1C | -0.5%
67 | CC(=O)c1c(C)[nH]c(C(=O)NCCCN2CCCC2)c1C | 2.2%
68 | N#CCCN1CCN(S(=O)(=O)c2ccc(S(=O)(=O)N3CCCC3)cc2)CC1 | 1.9%
69 | CCCn1cc(SCC(N)=O)c2ccccc21 | 0.9%

Row | SMILES | inhibition
70 | Cn1c(C(=O)N2CCC(C(N)=O)CC2)cc2c(=O)n(C)c3ccccc3c21 | -1.2%
71 | COc1ccc(/C(O)=C2/C(=O)C(=O)N(CC3CCCO3)C2c2ccc(OC)c(OC)c2)cc1 (configuration not stated) | -7.5%
72 | CCOC(=O)c1nc(-c2ccc3c(c2)OCO3)[nH]c1C | -7.4%
73 | CCCCOC(=O)Nc1nccs1 | -2.9%
74 | CCOc1ccc(OCC)c(NC(=O)CN(C)S(=O)(=O)c2cccc3nsnc23)c1 | -4.8%
75 | CCOC(=O)N1CCC(Nc2c(NCCN3CCN(c4cccc(Cl)c4)CC3)c(=O)c2=O)CC1 | 8%
76 | CCOC(=O)N1CCN(C(=O)c2cnc3n(c2=O)CCS3)CC1 | -0.5%
77 | CC(=O)c1c(C)c[nH]c1C | 6%
78 | CCN1C(=O)/C(=C2/Sc3ccccc3N2CCCS(=O)(=O)O)SC1=S | 5.6%
79 | CC(C)Nc1nc(N(c2ccccc2)c2ccccc2)nc(-n2ccnc2)n1 | -7.8%
80 | Cc1nnc(SCCCn2c(N3CCCCC3)nc3c2c(=O)[nH]c(=O)n3C)s1 | 0.8%
81 | c1ccc(CCn2nnnc2CN2CCN(C3CCCC3)CC2)cc1 | -2.3%
82 | O=C(Nc1cccc(OCC(=O)N2CCOCC2)c1)C1CCCCC1 | -0.9%
83 | O=C(CN1CCN(c2ccccc2F)CC1)c1ccc2c(c1)OCO2 | -9.1%
84 | CCN1CCN(c2ncnc3c2oc2nc(C)c4c(c23)CC(C)(C)OC4)CC1 | 1.2%
85 | CC1(C)Oc2ccc3ccc(=O)oc3c2/C(=C/NCCO)C1=O | -5.7%
86 | Nc1scc(-c2ccncc2)c1Cl | -8.7%
87 | CN(C)S(=O)(=O)c1ccc(Oc2ccc(S(=O)(=O)N(C)C)cc2)cc1 | 0.3%
88 | Cc1ccccc1CSc1nnc(Cn2c(=O)sc3ccccc32)n1C | 5.5%
89 | O=C(Cc1nn[nH]n1)NCCC1=CCCCC1 | 3.2%
90 | COc1cccc(NC(=O)C2CCCN2C(=O)OCc2ccccc2)c1 (configuration not stated) | 0.3%
91 | Cn1c(=O)[nH]c(=O)c2c1nc(CN(Cc1ccccc1)Cc1ccccc1)n2CCN1CCOCC1 | -0.1%
92 | COc1ccccc1CNC(=O)Cn1cc2c(n1)CCCC2 | -1.9%

Row | SMILES | inhibition
93 | COc1ccc(CC(=O)Nc2ccc(-c3nnc(-c4ccc(C)cc4)o3)cc2)cc1 | 51.1% (active)
94 | O=C(NCc1cccs1)c1ccc2c(c1)ncn2C1CCCC1 | 2.8%
95 | CCOc1cccc(-c2nnc3sc(COc4ccc(OC)cc4)nn23)c1 | -1%
96 | COc1cc(C2C(C(=O)c3ccc(C)o3)=C(O)C(=O)N2Cc2cccnc2)ccc1O (configuration not stated) | 28.1%
97 | COc1ccc(/C(O)=C2\C(=O)C(=O)N(Cc3ccco3)C2c2ccc(OC)cc2OC)cc1 (configuration not stated) | 26.8%
98 | CCOC(=O)c1oc2c(CN3CCN(C)CC3)c(O)ccc2c(=O)c1-c1ccc(Br)cc1 | -3%
99 | COc1ccc(S(=O)(=O)NC2(C(F)(F)F)N=C3SCCN3C2=O)cc1 (configuration not stated) | 0.8%
100 | COC(=O)C1=C(C)OC(N)=C(C#N)C1c1cc(OC)ccc1OC (configuration not stated) | 5.9%
101 | O=C(Nc1cccnc1)c1ccc2c(c1)OCO2 | -0.1%
102 | CC1CN(C(=O)c2ccc3c(c2)OCO3)OC(c2ccccc2)O1 (configuration not stated) | 5.6%
103 | O=C1NC(c2ccncc2)Nc2sc3c(c21)CCCC3 (configuration not stated) | 0.8%
104 | COc1ccc(CCNC(=O)CSc2nnc(CNC(=O)c3cccs3)o2)cc1OC | 1.2%
105 | Cc1ccc(-c2nc(CS(=O)CC(=O)NC3CCCC3)c(C)o2)cc1 (configuration not stated) | 1.4%
106 | COc1ccc(NC(=O)C2CCCN(S(=O)(=O)c3cccc4cccnc34)C2)cc1 (configuration not stated) | -6%
107 | Cn1c(CNC(=O)C(C)(C)C)nc2ccccc21 | -0.3%
108 | O=C(Cn1nc(Cc2cccnc2)c2ccccc2c1=O)NCC1COc2ccccc2O1 (configuration not stated) | -7.3%
109 | Cc1c2cnn(-c3ccccc3)c(=O)c2c(C)n1CCCC(=O)N1CCN(C)CC1 | 0%
110 | COCCN1C(=O)c2oc3c(C)cc(C)cc3c(=O)c2C1c1cccc(O)c1 (configuration not stated) | -10.9%
111 | CCOC(=O)c1cnc(-n2nc(C)cc2C)nc1Nc1cccc(C(C)=O)c1 | 9%
112 | O=C1C(=O)N(CCN2CCOCC2)C(c2ccccn2)/C1=C(/O)c1ccc(Cl)cc1 (configuration not stated) | -6.2%
